# Experimental data: publication PMC7862700, “An all-to-all approach to the identification of sequence-specific readers for epigenetic DNA modifications on cytosine”
# Legend:
# Assay in all cases: DAPPL (digital affinity profiling via proximity ligation, sequencing); 10 mM Tris-HCl pH 7.5, 50 mM NaCl, 1 mM DTT, 4% glycerol, room temperature, 30 min; GST-TFs on glutathione beads, 16-mer random dsDNA library, 0.1% formaldehyde crosslink after washing; high values mean tight binding
# FLI1 = biological target: T1, FLI1 (Homo sapiens, UniProt Q01543 1-452); conditions: protein: recombinant; tags: N-terminal GST; dsDNA, one strand shown
# T1 sequence: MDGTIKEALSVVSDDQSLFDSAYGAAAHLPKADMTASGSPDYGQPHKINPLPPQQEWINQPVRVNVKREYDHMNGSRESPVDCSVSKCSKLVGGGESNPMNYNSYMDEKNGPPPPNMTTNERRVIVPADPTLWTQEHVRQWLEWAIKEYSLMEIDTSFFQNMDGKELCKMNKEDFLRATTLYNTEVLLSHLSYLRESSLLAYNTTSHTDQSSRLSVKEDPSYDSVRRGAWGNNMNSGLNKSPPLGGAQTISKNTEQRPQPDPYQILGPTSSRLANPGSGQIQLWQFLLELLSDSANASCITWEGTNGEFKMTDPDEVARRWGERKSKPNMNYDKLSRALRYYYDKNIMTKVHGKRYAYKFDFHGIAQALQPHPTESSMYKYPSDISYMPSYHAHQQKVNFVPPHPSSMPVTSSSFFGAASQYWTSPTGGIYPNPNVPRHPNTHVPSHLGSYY
# Outline: (§1)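 Pools of DNA-barcoded human transcription factors, expressed in yeast as GST fusions on glutathione beads and combined with a tag-only sample, were incubated with 200 nmole of a 16-mer random double-stranded DNA library. Incubation took 30 min at room temperature in Tris/NaCl/DTT/glycerol buffer and was followed by washing, 0.1% formaldehyde crosslinking, proximity ligation (BsaI/T4 ligase, 1 h, 37 °C), PCR amplification and sequencing on an Illumina NextSeq500. Binding signal is the ratio of a hexamer's read frequency for a factor to its frequency for the tag-only sample.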
# ELK1 = biological target: T2, ELK1 (Homo sapiens, UniProt P19419 1-428); conditions: protein: recombinant; tags: N-terminal GST; dsDNA, one strand shown
# T2 sequence: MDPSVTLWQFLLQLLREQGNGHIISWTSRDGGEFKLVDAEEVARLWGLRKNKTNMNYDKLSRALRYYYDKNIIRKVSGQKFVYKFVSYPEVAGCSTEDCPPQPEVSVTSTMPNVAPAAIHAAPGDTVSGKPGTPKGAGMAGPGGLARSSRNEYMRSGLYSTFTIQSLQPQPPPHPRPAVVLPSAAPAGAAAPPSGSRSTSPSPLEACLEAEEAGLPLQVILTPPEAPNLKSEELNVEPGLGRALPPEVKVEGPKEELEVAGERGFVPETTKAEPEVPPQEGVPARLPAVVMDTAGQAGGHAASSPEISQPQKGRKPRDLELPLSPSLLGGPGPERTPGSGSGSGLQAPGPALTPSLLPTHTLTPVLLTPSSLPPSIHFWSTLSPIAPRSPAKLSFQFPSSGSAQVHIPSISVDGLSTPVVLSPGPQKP
# Outline: as §1
# GABPA = biological target: T3, GABPA (Homo sapiens, UniProt Q06546 1-454); conditions: protein: recombinant; tags: N-terminal GST; dsDNA, one strand shown
# T3 sequence: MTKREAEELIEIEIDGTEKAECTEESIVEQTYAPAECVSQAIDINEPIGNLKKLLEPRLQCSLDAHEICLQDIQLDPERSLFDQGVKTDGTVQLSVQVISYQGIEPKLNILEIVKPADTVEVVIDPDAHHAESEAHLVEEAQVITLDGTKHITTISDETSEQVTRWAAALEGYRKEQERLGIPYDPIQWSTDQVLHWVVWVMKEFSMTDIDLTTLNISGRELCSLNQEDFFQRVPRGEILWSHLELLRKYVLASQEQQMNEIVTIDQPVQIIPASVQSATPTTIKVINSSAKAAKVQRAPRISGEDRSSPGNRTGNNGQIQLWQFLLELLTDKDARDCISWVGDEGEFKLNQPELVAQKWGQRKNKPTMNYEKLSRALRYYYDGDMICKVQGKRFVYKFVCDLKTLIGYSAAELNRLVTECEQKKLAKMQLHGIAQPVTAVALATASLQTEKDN
# Outline: as §1
# ERG = biological target: T4, ERG (Homo sapiens, UniProt P11308 1-479); conditions: protein: recombinant; tags: N-terminal GST; dsDNA, one strand shown
# T4 sequence: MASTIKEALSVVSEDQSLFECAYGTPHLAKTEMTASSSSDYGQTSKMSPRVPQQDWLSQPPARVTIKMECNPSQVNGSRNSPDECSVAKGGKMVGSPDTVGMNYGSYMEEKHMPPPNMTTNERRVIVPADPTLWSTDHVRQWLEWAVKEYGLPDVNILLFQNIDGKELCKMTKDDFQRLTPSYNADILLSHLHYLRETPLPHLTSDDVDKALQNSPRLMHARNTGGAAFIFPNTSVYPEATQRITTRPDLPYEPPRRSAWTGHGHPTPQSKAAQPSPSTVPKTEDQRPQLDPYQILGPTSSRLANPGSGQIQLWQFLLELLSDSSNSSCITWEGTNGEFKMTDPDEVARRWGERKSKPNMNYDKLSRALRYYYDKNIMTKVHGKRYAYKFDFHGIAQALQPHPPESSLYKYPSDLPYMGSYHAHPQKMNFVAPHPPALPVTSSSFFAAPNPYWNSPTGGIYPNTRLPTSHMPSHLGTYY
# Outline: as §1
# ELF1 = ELF1 (Homo sapiens, UniProt P32519 1-619); conditions: protein: recombinant; tags: N-terminal GST; dsDNA, one strand shown
# Outline: as §1
# EHF = biological target: T5, EHF (Homo sapiens, UniProt Q9NZC4 1-300); conditions: protein: recombinant; tags: N-terminal GST; dsDNA, one strand shown
# T5 sequence: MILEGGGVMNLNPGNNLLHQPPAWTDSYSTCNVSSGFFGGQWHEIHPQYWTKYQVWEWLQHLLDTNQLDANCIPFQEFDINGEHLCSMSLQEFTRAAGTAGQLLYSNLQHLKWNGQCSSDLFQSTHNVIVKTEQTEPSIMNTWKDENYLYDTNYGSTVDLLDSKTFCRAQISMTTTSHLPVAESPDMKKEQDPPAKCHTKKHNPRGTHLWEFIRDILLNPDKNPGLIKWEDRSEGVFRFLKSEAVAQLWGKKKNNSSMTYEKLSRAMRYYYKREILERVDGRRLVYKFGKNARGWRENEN
# Outline: as §1
# SPI1 = SPI1 (Homo sapiens, UniProt P17947 1-270); conditions: protein: recombinant; tags: N-terminal GST; dsDNA, one strand shown
# Outline: as §1
# SPIB = SPIB (Homo sapiens, UniProt Q01892 1-262); conditions: protein: recombinant; tags: N-terminal GST; dsDNA, one strand shown
# Outline: as §1
# ELK3 = biological target: T6, ELK3 (Homo sapiens, UniProt P41970 1-407); conditions: protein: recombinant; tags: N-terminal GST; dsDNA, one strand shown
# T6 sequence: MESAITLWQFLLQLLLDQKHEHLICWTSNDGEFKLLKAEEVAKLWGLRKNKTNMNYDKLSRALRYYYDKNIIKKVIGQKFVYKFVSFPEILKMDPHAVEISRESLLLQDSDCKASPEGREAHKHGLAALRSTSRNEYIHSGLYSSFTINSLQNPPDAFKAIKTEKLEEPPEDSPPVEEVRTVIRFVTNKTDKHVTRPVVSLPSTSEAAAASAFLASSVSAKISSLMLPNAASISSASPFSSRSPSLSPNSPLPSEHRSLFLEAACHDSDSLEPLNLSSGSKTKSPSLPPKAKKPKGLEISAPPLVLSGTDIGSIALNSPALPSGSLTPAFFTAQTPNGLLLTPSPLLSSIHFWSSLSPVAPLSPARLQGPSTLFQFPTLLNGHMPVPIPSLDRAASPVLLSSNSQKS
# Outline: as §1
# FEV = biological target: T7, FEV (Homo sapiens, UniProt Q99581 1-238); conditions: protein: recombinant; tags: N-terminal GST; dsDNA, one strand shown
# T7 sequence: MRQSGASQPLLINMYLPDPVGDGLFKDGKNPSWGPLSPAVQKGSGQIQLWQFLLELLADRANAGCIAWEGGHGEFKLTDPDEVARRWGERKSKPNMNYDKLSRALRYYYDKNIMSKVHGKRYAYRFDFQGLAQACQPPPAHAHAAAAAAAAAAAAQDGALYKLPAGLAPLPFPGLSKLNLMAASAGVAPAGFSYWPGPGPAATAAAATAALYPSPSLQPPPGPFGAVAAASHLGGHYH
# Outline: as §1
# ETV5 = ETV5 (Homo sapiens, UniProt P41161 1-510); conditions: protein: recombinant; tags: N-terminal GST; dsDNA, one strand shown
# Outline: as §1
# HSF1 = HSF1 (Homo sapiens, UniProt Q00613 1-529); conditions: protein: recombinant; tags: N-terminal GST; chain copies: 3; dsDNA, one strand shown
# Outline: as §1
# SPIC = biological target: T8, SPIC (Homo sapiens, UniProt Q8N5J4 1-248); conditions: protein: recombinant; tags: N-terminal GST; dsDNA, one strand shown
# T8 sequence: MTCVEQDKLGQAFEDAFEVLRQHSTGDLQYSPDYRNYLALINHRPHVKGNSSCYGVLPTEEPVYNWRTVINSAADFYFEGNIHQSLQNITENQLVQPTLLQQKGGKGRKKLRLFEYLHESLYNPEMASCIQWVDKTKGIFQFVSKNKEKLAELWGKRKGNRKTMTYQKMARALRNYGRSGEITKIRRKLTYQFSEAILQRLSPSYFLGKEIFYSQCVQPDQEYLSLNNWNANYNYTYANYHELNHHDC
# Outline: as §1
# ELF4 = ELF4 (Homo sapiens, UniProt Q99607 1-663); conditions: protein: recombinant; tags: N-terminal GST; dsDNA, one strand shown
# Outline: as §1
# ELK4 = biological target: T9, ELK4 (Homo sapiens, UniProt P28324-2 1-405); conditions: protein: recombinant; tags: N-terminal GST; dsDNA, one strand shown
# T9 sequence: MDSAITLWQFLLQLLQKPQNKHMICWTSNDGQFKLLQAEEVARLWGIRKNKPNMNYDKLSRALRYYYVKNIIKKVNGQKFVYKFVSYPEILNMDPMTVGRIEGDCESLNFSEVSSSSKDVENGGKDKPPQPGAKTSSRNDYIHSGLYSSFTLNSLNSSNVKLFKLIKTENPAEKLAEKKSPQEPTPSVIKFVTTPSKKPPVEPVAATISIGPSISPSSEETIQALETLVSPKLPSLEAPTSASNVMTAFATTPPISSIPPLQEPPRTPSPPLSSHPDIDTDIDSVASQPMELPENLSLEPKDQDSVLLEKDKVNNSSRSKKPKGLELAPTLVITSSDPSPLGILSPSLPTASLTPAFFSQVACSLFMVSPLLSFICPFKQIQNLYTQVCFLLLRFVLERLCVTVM
# Outline: as §1
# ETV2 = biological target: T10, ETV2 (Homo sapiens, UniProt O00321 1-342); conditions: protein: recombinant; tags: N-terminal GST; dsDNA, one strand shown
# T10 sequence: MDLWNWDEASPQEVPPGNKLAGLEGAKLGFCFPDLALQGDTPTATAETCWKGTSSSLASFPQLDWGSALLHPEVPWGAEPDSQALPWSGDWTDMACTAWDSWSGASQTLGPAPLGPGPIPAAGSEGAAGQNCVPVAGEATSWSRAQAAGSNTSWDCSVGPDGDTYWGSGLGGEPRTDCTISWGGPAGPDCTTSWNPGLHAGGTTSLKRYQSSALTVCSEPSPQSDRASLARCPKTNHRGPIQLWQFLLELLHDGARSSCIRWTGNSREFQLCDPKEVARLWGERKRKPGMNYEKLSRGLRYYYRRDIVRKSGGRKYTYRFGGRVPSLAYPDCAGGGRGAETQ
# Outline: as §1
# ELF3 = biological target: T11, ELF3 (Homo sapiens, UniProt P78545 1-371); conditions: protein: recombinant; tags: N-terminal GST; dsDNA, one strand shown
# T11 sequence: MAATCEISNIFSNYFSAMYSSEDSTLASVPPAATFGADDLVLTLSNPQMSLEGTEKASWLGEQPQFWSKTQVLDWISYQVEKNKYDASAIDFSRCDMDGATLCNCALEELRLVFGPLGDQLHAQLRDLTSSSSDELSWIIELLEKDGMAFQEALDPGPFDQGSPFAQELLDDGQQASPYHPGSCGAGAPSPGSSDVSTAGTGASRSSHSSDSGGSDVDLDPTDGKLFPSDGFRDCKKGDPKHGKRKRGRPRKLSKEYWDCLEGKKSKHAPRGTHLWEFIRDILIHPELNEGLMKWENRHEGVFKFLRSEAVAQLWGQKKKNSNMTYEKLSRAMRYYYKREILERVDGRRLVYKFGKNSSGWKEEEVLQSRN
# Outline: as §1
# CRX = CRX (Homo sapiens, UniProt O43186 1-299); conditions: protein: recombinant; tags: N-terminal GST; dsDNA, one strand shown
# Outline: as §1
# ETV1 = ETV1 (Homo sapiens, UniProt P50549 1-477); conditions: protein: recombinant; tags: N-terminal GST; dsDNA, one strand shown
# Outline: as §1
# HSF1, sequence (Q00613 whole entry): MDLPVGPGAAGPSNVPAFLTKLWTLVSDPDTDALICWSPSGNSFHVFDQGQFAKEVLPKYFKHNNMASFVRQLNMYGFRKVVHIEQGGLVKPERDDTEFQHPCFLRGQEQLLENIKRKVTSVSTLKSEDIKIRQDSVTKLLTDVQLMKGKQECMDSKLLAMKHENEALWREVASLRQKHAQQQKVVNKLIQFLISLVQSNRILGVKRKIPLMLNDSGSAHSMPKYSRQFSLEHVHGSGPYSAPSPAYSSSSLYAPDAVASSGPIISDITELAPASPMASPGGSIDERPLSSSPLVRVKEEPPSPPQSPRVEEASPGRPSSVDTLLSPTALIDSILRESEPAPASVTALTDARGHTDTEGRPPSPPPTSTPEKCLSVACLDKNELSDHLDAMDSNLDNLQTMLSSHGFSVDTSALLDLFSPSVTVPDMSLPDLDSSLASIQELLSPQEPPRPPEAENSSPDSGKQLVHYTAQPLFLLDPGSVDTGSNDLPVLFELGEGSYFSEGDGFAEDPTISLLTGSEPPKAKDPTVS
# SPIB, sequence (Q01892 whole entry): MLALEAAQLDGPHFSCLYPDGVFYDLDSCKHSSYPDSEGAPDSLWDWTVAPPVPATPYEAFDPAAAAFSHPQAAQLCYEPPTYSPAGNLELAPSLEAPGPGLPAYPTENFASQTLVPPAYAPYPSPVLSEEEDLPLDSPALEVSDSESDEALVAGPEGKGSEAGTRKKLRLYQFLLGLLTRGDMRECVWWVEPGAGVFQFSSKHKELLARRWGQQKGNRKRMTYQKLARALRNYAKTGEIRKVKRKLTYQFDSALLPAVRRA
# ETV5, sequence (P41161 whole entry): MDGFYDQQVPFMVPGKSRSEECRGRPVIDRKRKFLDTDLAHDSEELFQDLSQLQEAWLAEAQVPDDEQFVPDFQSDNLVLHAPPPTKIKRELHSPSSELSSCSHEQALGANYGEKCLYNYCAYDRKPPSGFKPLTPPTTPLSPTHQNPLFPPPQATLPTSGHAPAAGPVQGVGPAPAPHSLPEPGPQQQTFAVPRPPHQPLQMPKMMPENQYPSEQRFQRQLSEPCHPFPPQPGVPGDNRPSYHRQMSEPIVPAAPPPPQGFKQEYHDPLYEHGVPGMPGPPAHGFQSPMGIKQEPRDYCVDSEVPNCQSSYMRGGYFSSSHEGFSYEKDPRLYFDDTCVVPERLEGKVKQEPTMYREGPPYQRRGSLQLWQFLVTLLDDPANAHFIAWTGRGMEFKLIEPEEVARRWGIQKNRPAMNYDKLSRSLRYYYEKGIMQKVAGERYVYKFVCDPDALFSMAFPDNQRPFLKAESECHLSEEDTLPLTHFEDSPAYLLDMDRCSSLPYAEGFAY
# ELF1, sequence (P32519 whole entry): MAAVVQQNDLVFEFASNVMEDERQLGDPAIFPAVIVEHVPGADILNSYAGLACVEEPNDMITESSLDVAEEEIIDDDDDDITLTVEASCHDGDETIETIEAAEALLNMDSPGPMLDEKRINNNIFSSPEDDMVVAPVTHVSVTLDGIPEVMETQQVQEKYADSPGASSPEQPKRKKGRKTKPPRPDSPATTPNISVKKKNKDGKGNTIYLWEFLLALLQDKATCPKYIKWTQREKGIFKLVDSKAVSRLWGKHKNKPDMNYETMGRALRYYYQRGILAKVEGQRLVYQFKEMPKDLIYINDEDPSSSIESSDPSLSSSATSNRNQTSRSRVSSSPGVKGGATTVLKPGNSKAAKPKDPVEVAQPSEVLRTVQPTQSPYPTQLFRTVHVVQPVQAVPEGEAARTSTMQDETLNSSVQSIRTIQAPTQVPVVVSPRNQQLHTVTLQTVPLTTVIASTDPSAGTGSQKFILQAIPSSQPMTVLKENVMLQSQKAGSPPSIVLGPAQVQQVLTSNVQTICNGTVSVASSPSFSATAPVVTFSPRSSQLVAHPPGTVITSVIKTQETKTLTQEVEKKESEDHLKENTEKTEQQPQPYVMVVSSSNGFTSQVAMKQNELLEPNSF
# CRX, sequence (O43186 whole entry): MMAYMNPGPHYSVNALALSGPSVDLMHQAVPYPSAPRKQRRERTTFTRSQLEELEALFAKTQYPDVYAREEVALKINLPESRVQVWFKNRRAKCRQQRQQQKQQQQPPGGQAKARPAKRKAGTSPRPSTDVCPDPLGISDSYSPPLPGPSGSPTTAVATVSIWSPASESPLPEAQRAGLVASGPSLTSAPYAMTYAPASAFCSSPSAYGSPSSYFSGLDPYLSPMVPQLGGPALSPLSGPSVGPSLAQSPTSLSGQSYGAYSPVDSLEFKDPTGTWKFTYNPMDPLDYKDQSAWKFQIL
# ETV1, sequence (P50549 whole entry): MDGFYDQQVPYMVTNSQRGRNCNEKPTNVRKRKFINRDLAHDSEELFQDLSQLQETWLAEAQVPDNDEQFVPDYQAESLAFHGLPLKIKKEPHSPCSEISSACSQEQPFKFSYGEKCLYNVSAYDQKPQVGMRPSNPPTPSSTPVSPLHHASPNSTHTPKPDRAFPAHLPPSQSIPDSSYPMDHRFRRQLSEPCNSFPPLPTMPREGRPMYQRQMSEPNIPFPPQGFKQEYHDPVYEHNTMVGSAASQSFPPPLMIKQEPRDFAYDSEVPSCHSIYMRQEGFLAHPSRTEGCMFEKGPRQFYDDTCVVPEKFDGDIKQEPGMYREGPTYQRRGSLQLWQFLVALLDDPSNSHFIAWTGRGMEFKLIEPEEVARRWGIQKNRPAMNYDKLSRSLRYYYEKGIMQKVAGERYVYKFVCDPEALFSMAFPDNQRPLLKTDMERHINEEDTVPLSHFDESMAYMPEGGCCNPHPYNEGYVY
# ELF4, sequence (Q99607 whole entry): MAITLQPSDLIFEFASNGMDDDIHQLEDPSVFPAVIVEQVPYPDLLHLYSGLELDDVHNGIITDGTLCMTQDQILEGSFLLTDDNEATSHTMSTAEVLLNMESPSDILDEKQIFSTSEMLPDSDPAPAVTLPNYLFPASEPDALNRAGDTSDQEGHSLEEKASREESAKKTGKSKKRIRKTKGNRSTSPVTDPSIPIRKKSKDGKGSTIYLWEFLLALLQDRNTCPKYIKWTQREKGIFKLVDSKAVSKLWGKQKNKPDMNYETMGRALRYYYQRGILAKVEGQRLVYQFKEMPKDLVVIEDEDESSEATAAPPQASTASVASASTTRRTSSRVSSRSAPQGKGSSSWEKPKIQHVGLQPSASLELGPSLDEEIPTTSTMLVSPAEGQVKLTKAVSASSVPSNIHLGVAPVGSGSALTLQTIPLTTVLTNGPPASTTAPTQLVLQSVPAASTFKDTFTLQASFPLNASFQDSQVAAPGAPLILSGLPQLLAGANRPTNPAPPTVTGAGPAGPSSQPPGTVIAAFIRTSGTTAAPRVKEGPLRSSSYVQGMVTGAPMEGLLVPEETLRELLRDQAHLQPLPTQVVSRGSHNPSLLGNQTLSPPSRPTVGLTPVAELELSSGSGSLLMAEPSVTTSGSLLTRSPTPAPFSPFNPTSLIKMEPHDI
sequence,measurement,setting,value
TATCCG,binding signal,FLI1,"2.64 fold enrichment (6-mer frequency, TF over GST control)"
same,binding signal,ELK1,"2.53 fold enrichment (6-mer frequency, TF over GST control)"
same,binding signal,GABPA,"2.26 fold enrichment (6-mer frequency, TF over GST control)"
same,binding signal,ERG,"3.2 fold enrichment (6-mer frequency, TF over GST control)"
same,binding signal,ELF1,"2.38 fold enrichment (6-mer frequency, TF over GST control)"
same,binding signal,EHF,"2.48 fold enrichment (6-mer frequency, TF over GST control)"
same,binding signal,SPI1,"2.29 fold enrichment (6-mer frequency, TF over GST control)"
same,binding signal,SPIB,"2.8 fold enrichment (6-mer frequency, TF over GST control)"
same,binding signal,ELK3,"2.41 fold enrichment (6-mer frequency, TF over GST control)"
same,binding signal,FEV,"4.84 fold enrichment (6-mer frequency, TF over GST control)"
same,binding signal,ETV5,"2.85 fold enrichment (6-mer frequency, TF over GST control)"
same,binding signal,HSF1,"1.54 fold enrichment (6-mer frequency, TF over GST control)"
same,binding signal,SPIC,"2.38 fold enrichment (6-mer frequency, TF over GST control)"
same,binding signal,ELF4,"2.2 fold enrichment (6-mer frequency, TF over GST control)"
same,binding signal,ELK4,"2.29 fold enrichment (6-mer frequency, TF over GST control)"
same,binding signal,ETV2,"2.68 fold enrichment (6-mer frequency, TF over GST control)"
same,binding signal,ELF3,"2.33 fold enrichment (6-mer frequency, TF over GST control)"
same,binding signal,CRX,"1.95 fold enrichment (6-mer frequency, TF over GST control)"
same,binding signal,ETV1,"2.72 fold enrichment (6-mer frequency, TF over GST control)"
